Measured values reported in the supplement of paper PMC9925115.
Counter-ions that a name gives are not always drawn. ± gives the uncertainty stated by the source.

Test system: FLX1
Assay: cell viability z-score within plate (CellTiter-Glo), mean of 3 biological replicates; higher = higher viability relative to plate (less growth inhibition)
Details: 2 µM; time (hr): 120
Protocol: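 FLX1 fibrolamellar carcinoma cells (DNAJB1-PRKACA fusion), 600 cells/well in 384-well plates, treated with a Selleck kinase inhibitor library (L1200) at 2 uM for 5 days (120 hr); viability by CellTiter-Glo. A z-score was computed within each plate and averaged over three biological replicates.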

Question: How did the “cell viability z-score within plate” value turn out when `C[C@@H](Oc1cc(-n2cnc3ccc(CN4CCN(C)CC4)cc32)sc1C(N)=O)c1ccccc1C(F)(F)F` was run?
Answer: 0.737 ± 0.18

Question: For `CCS(=O)(=O)c1cccc(-c2cc(C(=O)NC3CCN(C)CC3)c(C)c3[nH]c4ncc(C)cc4c23)c1`, which “cell viability z-score within plate” value is on record?
Answer: 0.278 ± 0.45

Question: For `Oc1ccc(Nc2nc(-c3ccc(Cl)cc3)cs2)cc1`, which “cell viability z-score within plate” value is on record?
Answer: 0.219 ± 0.2

Question: Which “cell viability z-score within plate” value does the source give for `O=S(=O)(NCCNC/C=C/c1ccc(Br)cc1)c1cccc2cnccc12` here?
Answer: -2.86 ± 1.5

Question: With `Cc1c(CN2CCN(C(=O)[C@H](C)O)CC2)sc2c(N3CCOCC3)nc(-c3cnc(N)nc3)nc12` [Apitolisib (GDC-0980, RG7422)] as the compound, how does the “cell viability z-score within plate” value read?
Answer: 0.169 ± 0.42

Question: How did the “cell viability z-score within plate” value turn out when `Cc1nc(Nc2n[nH]c3c2CN(C(=O)N[C@H](CN(C)C)c2ccccc2)C3(C)C)c2sccc2n1` was run?
Answer: 1.12 ± 0.47

Question: With `COc1cc2c(Nc3ccc(NC(=O)c4ccccc4)cc3)ncnc2cc1OCCCN1CCOCC1` as the compound, how does the “cell viability z-score within plate” value read?
Answer: 0.281 ± 0.48

Question: For `CNC(=O)c1cc(Oc2ccc(NC(=O)Nc3ccc(Cl)c(C(F)(F)F)c3)cc2)ccn1` [Sorafenib], which “cell viability z-score within plate” value is on record?
Answer: -1.7 ± 1.3

Question: With `O=C(O)c1ccc(-c2c[nH]c3ncc(-c4ccccc4)cc23)cc1C1CCCC1` as the compound, how does the “cell viability z-score within plate” value read?
Answer: -1.12 ± 1.1

Question: With `N=C(N)NC(=N)NCCc1ccccc1` [Phenformin HCl] as the compound, how does the “cell viability z-score within plate” value read?
Answer: 1.08 ± 0.3

Question: `CC(=O)Nc1cccc(-n2c(=O)n(C3CC3)c(=O)c3c(Nc4ccc(I)cc4F)n(C)c(=O)c(C)c32)c1` was tested. Which “cell viability z-score within plate” value did it give?
Answer: 0.929 ± 0.43

Question: With `Cc1nc(Nc2cnn(C3CCNCC3)c2)nc2c1N(C)C(=O)c1cc3ccccc3cc1N2C` as the compound, how does the “cell viability z-score within plate” value read?
Answer: 1.62 ± 0.12

Question: How did the “cell viability z-score within plate” value turn out when `C=CC(=O)Nc1cccc(Oc2nc(Nc3ccc(N4CCN(C)CC4)cc3)ncc2Cl)c1` was run?
Answer: -0.0359 ± 0.21

Question: `CC(C)(C)c1cc(NC(=O)Nc2ccc(-c3cn4c(n3)sc3cc(OCCN5CCOCC5)ccc34)cc2)no1` [Quizartinib (AC220)] was tested. Which “cell viability z-score within plate” value did it give?
Answer: -0.415 ± 0.29

Question: `NC(=O)Nc1sc(-c2ccc(F)cc2)cc1C(N)=O` was tested. Which “cell viability z-score within plate” value did it give?
Answer: -0.156 ± 0.51

Question: For `CN(C)Cc1cccc(N/C(=C2\C(=O)Nc3cc(C(N)=O)ccc32)c2ccccc2)c1`, which “cell viability z-score within plate” value is on record?
Answer: -0.208 ± 0.31

Question: With `COc1cc2nccc(Oc3ccc(NC(=O)C4(C(=O)Nc5ccc(F)cc5)CC4)cc3)c2cc1OC` as the compound, how does the “cell viability z-score within plate” value read?
Answer: 0.561 ± 0.36

Question: Which “cell viability z-score within plate” value does the source give for `O=C1NC(=O)/C(=C/c2ccc(-c3ccc(F)cc3O)o2)S1` here?
Answer: 1.21 ± 0.57

Question: Which “cell viability z-score within plate” value does the source give for `CC(C)CC(=O)Nc1n[nH]c2c1CN(C(=O)C1CCN(C)CC1)C2(C)C` here?
Answer: 0.0889 ± 0.24

Question: How did the “cell viability z-score within plate” value turn out when `COCC(=O)NC/C=C/c1ccc2ncnc(Nc3ccc(Oc4ccc(C)nc4)c(C)c3)c2c1` was run?
Answer: -0.356 ± 0.16

Question: How did the “cell viability z-score within plate” value turn out when `CN(C[C@@H]1COCCO1)S(=O)(=O)Nc1ccc2ccc3ncc(-c4cnn(C)c4)cc3c(=O)c2c1` was run?
Answer: -0.122 ± 0.42

Question: `O=C(NOCC1CC1)c1ccc(F)c(F)c1Nc1ccc(I)cc1Cl` was tested. Which “cell viability z-score within plate” value did it give?
Answer: 0.606 ± 0.25

Question: How did the “cell viability z-score within plate” value turn out when `C#Cc1cccc(Nc2ncnc3cc(OCCOC)c(OCCO)cc23)c1` was run?
Answer: -0.584 ± 1.3

Question: For `Cc1cc(Nc2ncc(Cl)c(Nc3ccccc3S(=O)(=O)C(C)C)n2)c(OC(C)C)cc1C1CCNCC1` [Ceritinib (LDK378)], which “cell viability z-score within plate” value is on record?
Answer: 0.337 ± 0.65

Question: `Cc1cc(CS(=O)(=O)c2ccccc2)cc(OCc2ccc(CN3CCC[C@@H]3CO)cc2)c1` was tested. Which “cell viability z-score within plate” value did it give?
Answer: 0.378 ± 0.24

Question: For `CCN1CCN(Cc2ccc(C(=O)Nc3ccc(C)c(Oc4ccc5c(c4)CC(=O)N5)c3)cc2C(F)(F)F)CC1`, which “cell viability z-score within plate” value is on record?
Answer: 0.226 ± 0.35

Question: For `NC(=O)c1ccc(N(C(N)=O)c2c(F)cccc2F)nc1-c1ccc(F)cc1F`, which “cell viability z-score within plate” value is on record?
Answer: -1.05 ± 0.15

Question: With `C[C@@H](NC(=O)c1ncnc(N)c1Cl)c1ncc(C(=O)Nc2cc(C(F)(F)F)c(Cl)cn2)s1` as the compound, how does the “cell viability z-score within plate” value read?
Answer: 0.647 ± 0.28

Question: For `C[C@]1(O)C[C@@H](c2nc(-c3ccc4ccc(-c5ccccc5)nc4c3)c3c(N)nccn32)C1` [Linsitinib (OSI-906)], which “cell viability z-score within plate” value is on record?
Answer: 0.624 ± 0.4

Question: `C=CCc1ccc(O)c(-c2ccc(O)c(CC=C)c2)c1` [Honokiol] was tested. Which “cell viability z-score within plate” value did it give?
Answer: 0.237 ± 0.16

Question: `Oc1c2ccccc2c2c3c(cccc13)N=N2` was tested. Which “cell viability z-score within plate” value did it give?
Answer: 0.48 ± 0.65

Question: `O=C(NOCC(O)CO)c1cc(Br)c(F)c(F)c1Nc1ccc(I)cc1F` (stereo not drawn) was tested. Which “cell viability z-score within plate” value did it give?
Answer: 0.628 ± 0.22

Question: `CC[C@H](CO)Nc1nc(NCc2ccccc2)c2ncn(C(C)C)c2n1` [Roscovitine (Seliciclib,CYC202)] was tested. Which “cell viability z-score within plate” value did it give?
Answer: 0.283 ± 0.3

Question: With `O=C1NC(=O)C(c2cnc3ccccn23)=C1c1cn2c3c(cc(F)cc13)CN(C(=O)N1CCCCC1)CC2` as the compound, how does the “cell viability z-score within plate” value read?
Answer: 1.17 ± 1.1

Question: With `CC[C@@H]1C(=O)N(C)c2cnc(Nc3ccc(C(=O)N[C@H]4CC[C@H](N5CCN(CC6CC6)CC5)CC4)cc3OC)nc2N1C(C)C` [Volasertib (BI 6727)] as the compound, how does the “cell viability z-score within plate” value read?
Answer: -0.186 ± 0.53

Question: How did the “cell viability z-score within plate” value turn out when `Oc1cc(O)cc(/C=C/c2ccc(O)c(O)c2)c1` [Piceatannol] was run?
Answer: -0.333 ± 0.2

Question: `CCc1cnn2c(NCc3ccc[n+]([O-])c3)cc(N3CCCC[C@H]3CCO)nc12` was tested. Which “cell viability z-score within plate” value did it give?
Answer: 0.031 ± 0.76

Question: For `Nc1cccc(-c2cc3c(Oc4cccc(O)c4)ncnc3[nH]2)c1`, which “cell viability z-score within plate” value is on record?
Answer: -0.5 ± 0.21

Question: `COc1ccc(S(=O)(=O)N(CCO)c2ccccc2CN(C)C/C=C/c2ccc(Cl)cc2)cc1` [KN-93 Phosphate] was tested. Which “cell viability z-score within plate” value did it give?
Answer: 0.23 ± 0.54

Test system: FLX1 + dox-induced PRKAR1A G325D
Assay: difference in log2 fold change of viability vs plate median (dox-induced PRKAR1A G325D minus uninduced); higher = compound less effective when PKA is inhibited
Details: concentration: not stated (2 or 5 uM); 5 days
Protocol: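 For each plate a log2 fold change vs the plate median was derived, and the values without dox were subtracted from those with dox, averaged over three biological replicates.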

Question: For `NC(=O)c1ccc(N(C(N)=O)c2c(F)cccc2F)nc1-c1ccc(F)cc1F`, which “difference in log2 fold change of viability” value (“difference in log2 fold change” for short) is on record?
Answer: 0.256

Question: For `C[C@@H](NC(=O)c1ncnc(N)c1Cl)c1ncc(C(=O)Nc2cc(C(F)(F)F)c(Cl)cn2)s1`, which “difference in log2 fold change” value is on record?
Answer: -0.193

Question: `CCc1cnn2c(NCc3ccc[n+]([O-])c3)cc(N3CCCC[C@H]3CCO)nc12` was tested. Which “difference in log2 fold change” value did it give?
Answer: 0.265

Question: How did the “difference in log2 fold change” value turn out when `Nc1cccc(-c2cc3c(Oc4cccc(O)c4)ncnc3[nH]2)c1` was run?
Answer: -0.478
